Experimental data: PubChem BioAssay (EPA / NIEHS)
The source made the active and inactive calls. How the source made its calls: active means hit-call score of the fitted dose curve at least 0.9, where 1 is the maximum; inactive means score below 0.9.

Each compound was assayed on Intercellular Adhesion Molecule 1 (ICAM1), ICAM1 (gene 3383) (assay: BSK_3C_ICAM1: BioMAP Diversity Plus: 3C Assay for Intercellular Adhesion Molecule 1 (ICAM1) Biomarker Activity (AID 2283003)). Details: primary human endothelial cells (HUVEC); actives raise or lower the signal.
Protocol: BSK_3C is a cell-based, multiplexed-readout assay that uses umbilical vein endothelium, a human vascular primary cell, with measurements taken at 24 hours after chemical dosing in a 96-well plate.BSK_3C_ICAM1 is an assay component measured in the BSK_3C assay. It measures ICAM-1 antibody related to regulation of gene expression using ELISA technology.Data from the assay component BSK_3C_ICAM1 was analyzed into 1 assay endpoint. This assay endpoint, BSK_3C_ICAM1, was analyzed with bidirectional fitting relative to DMSO as the negative control and baseline of activity. Using a type of binding reporter, gain or loss-of-signal activity can be used to understand changes in the signaling as they relate to the gene ICAM1. Furthermore, this assay endpoint can be referred to as a primary readout, because this assay has produced multiple assay endpoints where this one serves a signaling function. To generalize the intended target to other relatable targets, this assay endpoint is annotated to the cell adhesion molecules intended target family, where the subfamily is Immunoglobulin CAM.
The levels of cell surface (or secreted, indicated by the prefix "s") biomarker endpoints were measured by ELISA. Overt cytotoxicity to cells in confluent adherent cultures (all systems other than the BT system) was assessed by measuring total protein levels using sulforhodamine B (SRB) staining in parallel cultures at the time of biomarker measurements, indicated as SRB endpoints. For proliferation assays for adherent cell types, individual cell types are cultured at sub-confluence and relative cell numbers quantified by SRB staining at time points optimized for each system (48 h: 3C and CASM3C systems; 72 h: BT and HDF3CGF systems; 96 h: SAg system). SRB was performed by staining cells with 0.1% SRB after fixation with 10% TCA and reading wells at 560 nm.Viability and proliferation of PBMC (T cells) was quantified by Alamar Blue reduction for the SAg and BT systems. For PBMC viability (referred to as PBMC Cytotoxicity within the assay endpoint names), cells were plated (75,000/well in a 96-well plate) and then chemical samples added for 1 h before addition of activators, SEB and TSST-1 (20 ng/mL final concentration each). Cells were incubated for 90 h. Then, Alamar Blue (20 uL/well) (Invitrogen, Cat DAL1100) was added for 6 h, and the plates were read with a fluorescence microplate reader at 546/580 nm (excitation/emission). For PBMC proliferation, cells were plated and activated as above but incubated for only 16 h prior to addition of Alamar Blue. Plates were read after 6 h.

Row | SMILES | AC50 | outcome
1 | ClC1=C(Cl)[C@]2(Cl)[C@H]3[C@H]([C@@H]4C=C[C@H]3C4)[C@@]1(Cl)C2(Cl)Cl | 35 µM (active) | 
2 | Clc1ccc(Cl)c(Cl)c1 |  | inactive
3 | CCC12COCN1COC2 |  | inactive
4 | CC(O)CCO (stereo not given) |  | inactive
5 | CCC(C)c1ccc(O)cc1 (stereo not given) |  | inactive
6 | O=[N+]([O-])c1ccc(Oc2ccc(Cl)cc2Cl)cc1 |  | inactive
7 | N#CC(Br)Br |  | inactive
8 | C1=Cc2cccc3cccc1c23 |  | inactive
9 | CC(C)(C)C(O)(CCc1ccc(Cl)cc1)Cn1cncn1 (stereo not given) |  | inactive
10 | CN(C)[C@@H]1C(=O)C(C(N)=O)=C(O)[C@@]2(O)C(=O)C3=C(O)c4c(O)cccc4[C@@](C)(O)[C@H]3C[C@@H]12 |  | inactive
11 | Oc1ccc2ccc3cccc4ccc1c2c34 | 31.8 µM (active) | 
12 | O=C(O)C1C2CCC(O2)C1C(=O)O (stereo not given) |  | inactive
13 | COc1cc(C=O)cc2c1[C@H](COC(N)=O)[C@]1(OC(C)=O)ON2C[C@H]2[C@@H]1N2C(C)=O | 23.3 µM (active) | 
14 | CS(=O)(=O)NC(=O)c1cc(Oc2ccc(C(F)(F)F)cc2Cl)ccc1[N+](=O)[O-] |  | inactive
15 | C[C@]12C=CC3=C4CCC(=O)C=C4CC[C@H]3[C@@H]1CC[C@@H]2O |  | inactive
16 | CC(C)N(Cc1ccccc1)C(=O)C(C)(C)C |  | inactive
17 | O=C(N[C@H](c1ccccc1)[C@@H]1CN2CCC1CC2)c1c(Cl)ccc(C(F)(F)F)c1Cl |  | inactive
18 | Cc1ccc(N=C=O)cc1N=C=O |  | inactive
19 | CNC(=O)Oc1cccc2c1OC(C)(C)C2 |  | inactive
20 | CCNS(=O)(=O)C(F)(F)C(F)(F)C(F)(F)C(F)(F)C(F)(F)C(F)(F)C(F)(F)C(F)(F)F |  | inactive

Row | SMILES | AC50 | outcome
21 | CCN(CC)CCO |  | inactive
22 | CCCCCCCCCCCCCN1CC(C)OC(C)C1 (stereo not given) |  | inactive
23 | [O-][Cl+]O |  | inactive
24 | COC(=O)c1ccccc1N |  | inactive
25 | c1ccc(NNc2ccccc2)cc1 |  | inactive
26 | COP(=S)(OC)SCN1C(=O)c2ccccc2C1=O |  | inactive
27 | O=Cc1ccco1 |  | inactive
28 | CC(C)(OOC(C)(C)c1ccccc1)c1ccccc1 |  | inactive
29 | Cc1cccc(N)c1N |  | inactive
30 | Cn1cc(-c2ccccc2)c(=O)c(-c2cccc(C(F)(F)F)c2)c1 |  | inactive
31 | c1ccc2c(c1)-c1cccc3cccc-2c13 |  | inactive
32 | c1ccc(N=Nc2ccccc2)cc1 |  | inactive
33 | OCCOCCO |  | inactive
34 | Brc1ccc(Oc2ccccc2)cc1 |  | inactive
35 | CN(C)c1ccc(C(=O)c2ccc(N(C)C)cc2)cc1 |  | inactive
36 | CCOc1cccc(C2(N3CCN(c4ccccc4)CC3)CCC(C)CC2)c1 (stereo not given) |  | inactive
37 | CCN(CC)N=O |  | inactive
38 | C[N+](C)(C)CC1CO1 (stereo not given) |  | inactive
39 | CO[C@@H]1[C@H](OC(=O)NC(=O)CCl)CC[C@]2(CO2)[C@H]1[C@@]1(C)O[C@@H]1CC=C(C)C |  | inactive
40 | CN(C)C(=O)Nc1ccc(Cl)cc1 |  | inactive
